Growth inhibition data for 100 molecules are collected here from PubChem BioAssay AID371 (SRMLSC, 2006).

About 280 (8.5%) of roughly 3,300 compounds were called active. Only a selection was taken, and actives are over-represented in it overall. Values without a mark were called inactive.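 How the source made its calls: active means mean growth inhibition over the two runs of 50% or more; inactive means mean growth inhibition under 50%.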

The test is described as follows: A549 NSCLC cell proliferation inhibitors – ATP luminescence, human non-small cell lung line, primary screen (AID 371).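 Further: compound exposure lasted 72 h before the ATP read; 0% = untreated cell signal and 100% = no luminescence left.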 To be noted: at 10 µM, hits give high values.
Take `Cn1c(Cl)cnc1C1CC(=O)c2cc(Cl)ccc2O1` (stereo not given): the growth inhibition is 62.9% (active).

Turning to `CN1C(=S)SC(N(O)C(=O)Nc2ccccc2)C1(C)C` (stereo not given), the growth inhibition is 8.85%.

Regarding `CCC(C(=O)Nc1nccs1)(C(F)(F)F)C(F)(F)F`, the growth inhibition is 12.8%.

On to `CC1(C)Cc2c(c(N3CCOCC3)nc3snc(N)c23)CO1`, for which the growth inhibition is 91% (active). For the molecule `CCCc1nc(NC2CCCCC2)c(C#N)c2c1COC(C)(C)C2`, the growth inhibition was 51.4% (active). `COc1ccc2c(c1OC)C(=O)O[C@@H]2[C@H]1c2c(cc3c(c2OC)OCO3)CCN1C`: the growth inhibition is 28.5%. Consider `CCN1CCc2c(C#N)c(N3CCOCC3)nc(NCc3ccccc3)c2C1`, for which the growth inhibition was 23.9%. For `c1ccc2c(c1)[nH]c1c(N3CCC4(CC3)OCCO4)ncnc12` the value was 34%. In the case of `Cc1nc2c(o1)CCc1ccccc1C2O` (stereo not given) it was 0.13%; in that of `N#CC(C(=O)Nc1ccc(Cl)c(Cl)c1)=C1Nc2ccccc2N1`, 38.8%; in that of `O=S1(=O)C[C@@H](N2CCOCC2)[C@H](N2CCOCC2)C1`, 3.83%.

Consider `Cc1cc(C)n(-c2c(F)c(F)c(CN3CCCCC3)c(F)c2F)n1`, for which the growth inhibition was 9.57%. As to `O=C(O)CCCC(=O)N1CCN(C(c2ccccc2)c2ccccc2)CC1`, the growth inhibition is 0.62%. In the case of `CC(O)CNc1nc2c(c(=O)n(C)c(=O)n2C)n1Cc1cccc(C(F)(F)F)c1` (stereo not given) it was 22.2%; in that of `COC(=O)c1ccccc1NC(=O)C1COc2ccccc2O1` (stereo not given), 11.9%; in that of `COCCNC(=O)c1c(N)n(/N=C/c2cccs2)c2nc3ccccc3nc12`, 6.53%. In the case of `COc1cc(Cn2ccnc2)c(OC)cc1Cn1ccnc1` it was 1%. For `CC(COc1ccccc1)NC(C)C(O)c1ccc(O)cc1` (stereo not given) the value was 4.38%. With `Cc1ccc(-c2nnc(-c3ccccc3)o2)cc1Br`, the growth inhibition was 10.3%.

In the case of `CNCCCC12CCC(c3ccccc31)c1ccccc12`, the growth inhibition is 52.9% (active). As to `COc1ccc(CC(=O)OCN2C(=O)c3ccccc3C2=O)cc1`, the growth inhibition is 2.96%. In the case of `CC1(C)Cc2c(C#N)c(N3CCOCC3)nc(Cc3ccccc3)c2CO1` it was 16.7%; in that of `c1ccc(SCc2nc3ccccc3[nH]2)nc1`, 6.85%. For `COc1cc(-c2nn3c(-c4cccnc4)nnc3s2)cc(OC)c1OC` the value was 14%; for `N#CC1=C(N)NC(SCc2ccc(Cl)cc2)=C(C#N)C12CCCCC2`, 91% (active). In the case of `O=C(NC1CCCCC1)[C@H](O)[C@@H](O)C(=O)NC1CCCCC1` it was -22.3%; in that of `COC(=O)c1ccc(C2/C(=C(\O)c3ccc4c(c3)OCCO4)C(=O)C(=O)N2CCCN(C)C)cc1` (stereo not given), 3.46%; in that of `Nc1c2c(nc3ccccc13)N(C1CCCCC1)CC2`, 38.8%. In the case of `CCN(CC)c1ccc2cc(-c3nnc(-c4ccncc4)o3)c(=O)oc2c1`, the growth inhibition was 11.3%. For the molecule `COc1cc(-c2nn3c(-c4ccccn4)nnc3s2)cc(OC)c1OC`, the growth inhibition is -8.06%.

On to `CCc1ccc(NC(=O)CSC2=C(C#N)C(c3ccco3)C3=C(CCCC3=O)N2)cc1` (stereo not given), for which the growth inhibition was 44.8%. For `CCOc1ccc(S(=O)(=O)NC(C)(C)C)cc1-c1nc2c(C(C)(C)C)nn(C)c2c(=O)[nH]1` the value was 62.9% (active); for `CC(C)(C)OC(=O)N1CC=C2C(C#N)=C(N)C(C#N)(C#N)[C@H](c3cccnc3)[C@H]2C1`, 9.35%; for `Cc1ccc(C(=O)C2=C(O)C(=O)N(c3ncccn3)C2c2cccc(Cl)c2)o1` (stereo not given), -5.18%. In the case of `[N-]=[N+]=CC(=O)c1ccnc(C(=O)C=[N+]=[N-])c1` it was 23.6%. Regarding `O=C1NC(=O)C(c2cn(-c3ccccc3)nc2-c2ccc(F)cc2)N1` (stereo not given), the growth inhibition was 10.6%. As for `Cc1ccc(C2CC(c3cccs3)n3nc(N)nc3N2)cc1` (stereo not given), the growth inhibition was 17.9%. On to `O=C1C2ON(c3ccccc3)C(c3ccncc3)C2C(=O)N1c1ccccc1` (stereo not given), for which the growth inhibition was -3.79%.

With `O=C1C2ON(c3ccccc3)C(c3cccnc3)C2C(=O)N1c1ccc(Cl)c(Cl)c1` (stereo not given), the growth inhibition is 3.11%. For `O=C(Nc1nc(NC(=O)c2ccco2)n(-c2ccccc2)n1)c1ccccc1` the value was 82.7% (active); for `COc1ccc(-c2coc3cc(O)cc(O)c3c2=O)cc1`, 21.9%.

In the case of `CCCNCC(O)COc1ccccc1C(=O)CCc1ccccc1` (stereo not given), the growth inhibition is 54.2% (active). In the case of `COc1ccc2[nH]cc(C(=O)CN(C)CCc3ccc(OC)c(OC)c3)c2c1` it was 15.3%. Turning to `OC(CCN1CCCCC1)(c1ccccc1)C1CCCCC1` (stereo not given), the growth inhibition is 1.96%. For `C[C@]12CC[C@@H]3c4ccc(O)cc4CC[C@H]3[C@@H]1CCC2=O` the value was 14.8%. Consider `COC(=O)c1ccn(C(=O)c2ccc(Cl)cc2)n1`, for which the growth inhibition is 3.19%. For `COC(=O)CC1=C(C(=O)OC)C(c2ccncc2)C(C#N)=C(N)O1` (stereo not given) the value was 3.31%; for `N#Cc1nc(COc2ccc(Br)cc2)oc1NCCN1CCOCC1`, 13.4%. For `CNS(=O)(=O)c1cccc2nsnc12`, the growth inhibition is -11.4%. In the case of `O=C(O)c1ccc(COc2c(F)c(F)c(F)c(F)c2F)o1` it was 3.65%; in that of `CCOc1ccc(C2=Nn3c(nnc3-c3ccccc3OC)SC2)cc1`, 66% (active). In the case of `O=C(C1=C(O)C(=O)N(CCN2CCOCC2)C1c1cccnc1)c1cc2ccccc2o1` (stereo not given) it was 3.18%; in that of `CCOC(=O)C1=C(C)N=C2SC(C)C(=O)N2C1c1cccc(F)c1` (stereo not given), -4.33%; in that of `CCOC(=O)c1[nH]c2ccc(OC)cc2c1C`, 12.4%. In the case of `Cc1c(C)n(C(=O)CSc2nccn2C)c2ccccc12`, the growth inhibition was -7.69%. With `CCN(CC)c1nc(-c2cccc(OC)c2O)nc2ccccc12`, the growth inhibition was 13.8%. On to `CCC(C(=O)Nc1ncn[nH]1)(C(F)(F)F)C(F)(F)F`, for which the growth inhibition is 2.05%. `Cc1nnc(SCCC#N)n(CCC#N)c1=O`: the growth inhibition is -2.27%. Take `N=c1c(C(=O)NCc2ccccc2)cc2c(=O)n3ccccc3nc2n1Cc1ccco1`: the growth inhibition was 90.5% (active). Regarding `CC(C)NCC(O)COc1ccc(CCOCC2CC2)cc1` (stereo not given), the growth inhibition is -0.79%. Consider `COc1cccc(OC)c1-c1nn2c(-c3ccccc3Cl)nnc2s1`, for which the growth inhibition is 21%. Take `O=C(Cc1ccccc1)Nc1cccc(-c2nnc(-c3ccco3)o2)c1`: the growth inhibition is 24%. With `CCOC(=O)c1cc2c(=O)n3cccc(C)c3nc2n(CCc2ccccc2)c1=N`, the growth inhibition is 16.5%. As to `Clc1cccc(-c2nn3c(COc4ccccc4)nnc3s2)c1`, the growth inhibition is -1.72%.

Regarding `COc1ccc(-c2cc(=O)[nH]c(=O)[nH]2)cc1`, the growth inhibition was 1.67%. For `O=C(O)CC(NCc1ccco1)C(=O)OCC1CCCO1` (stereo not given), the growth inhibition was 0.9%. Regarding `OC(CCN1CCCC1)(c1ccccc1)C1CCCCC1` (stereo not given), the growth inhibition is 7.22%.

In the case of `CCN1CCCC1Cn1cnc2c([nH]c3ccc(C)cc32)c1=O` (stereo not given), the growth inhibition is 6.64%. Turning to `COc1cccc(-c2nc(NCC3CCCO3)c3ccccc3n2)c1O` (stereo not given), the growth inhibition was 83.8% (active). For the molecule `CCCn1c(SCC#N)nc2c(c1=O)C1(CCCC1)Cc1ccccc1-2`, the growth inhibition is 21.2%. For `CCSc1nnc(NC(=O)NCC(F)(F)F)s1` the value was -0.28%; for `COc1ccc(/C(O)=C2\C(=O)C(=O)N(c3cc(C)on3)C2c2ccccc2OC)cc1C` (stereo not given), 7.8%; for `O/N=C1\CCc2cc(Cl)ccc21`, -5.2%.

As to `COC(=O)c1cc(Br)c(=O)n(-c2cc(C)on2)c1`, the growth inhibition is 5.44%. For the molecule `COCCNc1nc2c(c(=O)n(C)c(=O)n2C)n1Cc1cccc(C(F)(F)F)c1`, the growth inhibition is 36.4%.

Consider `CCOC(=O)C(OC(=O)c1sc(=S)n(C)c1C)C(C)=O` (stereo not given), for which the growth inhibition was -4.85%. For `CN(Cc1ccccc1)Cc1c[nH]c2ccccc12` the value was 5.38%; for `COc1ccccc1-c1c(C)oc2c(CN3CCN(C)CC3)c(O)ccc2c1=O`, -0.86%. For the molecule `CC(C)CN1C(=O)NC(NC(=O)c2cccnc2)(C(F)(F)F)C1=O` (stereo not given), the growth inhibition was -0.36%.

As to `Cn1c(=O)[nH]c(=O)c2c1nc(Br)n2CCSc1ncccn1`, the growth inhibition is 4.37%.

For `CCOC(=O)CSc1nnc(C)c(=O)[nH]1`, the growth inhibition is 2.53%. Regarding `CC1(C)Cc2c(C#N)c(N3CCN(C(=O)c4ccco4)CC3)nc(Cc3ccccc3)c2CO1`, the growth inhibition was 72.3% (active). In the case of `c1cncc(-c2nnc3sc(-c4ccco4)nn23)c1` it was 3.63%; in that of `Cc1cc(=O)n2[nH]c(N3C(=O)CCC3=O)nc2n1`, 1.01%. In the case of `COc1cccc(-c2nc(N3CCCCC3C)c3ccccc3n2)c1O` (stereo not given) it was 61.7% (active); in that of `COc1ccc(OC)c(C2/C(=C(\O)c3ccc4c(c3)OCCO4)C(=O)C(=O)N2CCCN(C)C)c1` (stereo not given), 7.35%.

Regarding `O=C(O)CCN(CCC(=O)O)c1nnc(SCc2ccccc2)s1`, the growth inhibition was -4.61%.

For `c1ccc(CN2CCN(c3ncnc4c3[nH]c3ccccc34)CC2)cc1`, the growth inhibition is 63% (active). With `CN(CCCCCC(=O)/C=N/O)Cc1ccccc1`, the growth inhibition is 1.07%. In the case of `Cc1c(NC(=O)c2ccc(=O)oc2)c(=O)n(-c2ccccc2)n1C` it was -1.44%. As for `COC(=O)/C=c1/s/c(=C(/C#N)C(=O)N2CCCCC2)n(-c2ccccc2)c1=O`, the growth inhibition is -4.39%. For `COc1ccc(-c2onc(C)c2-c2ccccc2)c(O)c1`, the growth inhibition was 52.1% (active). With `Cc1ccccc1N1C(=O)CC(Sc2nnc(-c3ccccc3)o2)C1=O` (stereo not given), the growth inhibition was 56.6% (active). For `COc1cccc(OC)c1C(=O)Nc1nc2ccc(S(C)(=O)=O)cc2s1` the value was 11.2%. For `COC(=O)Nc1nc2ccc(C(=O)c3ccccc3)cc2[nH]1`, the growth inhibition is 55.8% (active).

On to `Cc1cc(NCCNC2=CC(=O)CCC2)nc2ccccc12`, for which the growth inhibition was 3.87%. In the case of `N#C/C(=C\c1ccc(O)c(O)c1)C(=O)NCCCc1ccccc1` it was 64.3% (active); in that of `CCOC(=O)c1c(C(F)(F)C(F)(F)C(F)(F)C(F)(F)F)n[nH]c1C`, 91.1% (active); in that of `COCCc1ccc(OCC(O)CNC(C)C)cc1` (stereo not given), 1.47%.

`Cc1oc2cc(O)ccc2c(=O)c1-c1cnn(-c2ccccc2)c1`: the growth inhibition is 28.4%.
